Rows were chosen to be rich in hits. Some 18% of all compounds tested hit in one or more screens of this group.
IL1B secr inh – inflammasome signaling inhibition, IL-1 beta readout | activity change, % at 57.5 µM | THP-1 LPS/ATP IL-1B secretion, AlphaLISA, 16 h; stronger effect = lower value | 4.7% of 360,000 active; in the data active means activity change below about -50%; inconclusive means mostly about -30% to -49%
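Secreted IL-1B measured by AlphaLISA bead assay after 16 h compound exposure of THP-1 cells; compounds (final up to 57.5 uM) added 1 h before LPS (250 ng/mL) and ATP (1.25 mM) stimulation; lower signal means less secretion.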
TDP1 cell CPT – DT40-hTDP1 cell growth loss with CPT; chicken DT40 Tdp1-/-;hTDP1 cells + 20 nM CPT, ATP luminescence, 48 h; Potency, µM (highest dose often 46.2 µM), for the others: top-dose activity change, negative = growth inhibition, most hits filed as inhibitors; 12% of 420,000 active; further: potency means the concentration at half of the fitted maximal effect; nearly all actives have a fitted effect of over 55% in size
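Cell growth measured by CellTiter-Glo luminescence after a minimum 48 h, 37 C compound exposure with 20 nM CPT in Tdp1-knockout DT40 cells stably expressing hTDP1, seeded 400/well; qHTS titration format.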
TDP1 block – inhibitors of human tyrosyl-DNA phosphodiesterase TDP1. AID 485290. 0.28% of 350,000 active. recombinant TDP1, AlphaScreen DNA substrate cleavage. Potency, µM (series often up to 130 µM), inactives show top-dose activity change, negative = inhibition, hits mostly inhibitors; further: potency means the concentration at half of the fitted maximal effect; nearly all actives have a fitted effect of over 40% in size
Target sequence (Q9NUW8 whole entry, looked up): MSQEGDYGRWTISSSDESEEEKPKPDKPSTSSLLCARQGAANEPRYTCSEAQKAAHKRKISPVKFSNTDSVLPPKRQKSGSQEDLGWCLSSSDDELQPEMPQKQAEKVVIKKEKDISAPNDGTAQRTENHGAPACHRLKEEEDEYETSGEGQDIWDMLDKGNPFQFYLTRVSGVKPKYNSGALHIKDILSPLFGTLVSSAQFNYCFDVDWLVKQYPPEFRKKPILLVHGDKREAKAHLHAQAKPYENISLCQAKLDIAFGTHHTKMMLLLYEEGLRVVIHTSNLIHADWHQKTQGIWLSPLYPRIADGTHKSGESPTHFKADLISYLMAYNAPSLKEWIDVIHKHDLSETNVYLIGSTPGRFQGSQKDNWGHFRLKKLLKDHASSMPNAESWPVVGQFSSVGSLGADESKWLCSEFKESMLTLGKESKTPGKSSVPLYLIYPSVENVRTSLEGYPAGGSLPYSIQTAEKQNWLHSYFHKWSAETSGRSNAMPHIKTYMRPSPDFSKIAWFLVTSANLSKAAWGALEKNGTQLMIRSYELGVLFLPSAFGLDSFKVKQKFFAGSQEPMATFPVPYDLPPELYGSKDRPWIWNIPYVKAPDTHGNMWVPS
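Tdp1 1 nM final; 15 min RT w/ cpd; substrate 15 nM, 5 min; beads 10 ug/ml, 10 min; AlphaScreen read. Neg ctrl: no enzyme.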
TDP1 cell noCPT – qHTS for Inhibitors of human tyrosyl-DNA phosphodiesterase 1 (TDP1): qHTS in cells in absence of CPT | DT40 Tdp1-/- hTDP1 cells, no CPT, ATP luminescence, 48 h | Potency, µM (titrated, usually from 46.2 µM), for the others: at the highest dose activity change, negative = growth inhibition, most hits filed as inhibitors | 15% of 420,000 active | AID 686978, 2013; further: potency means the concentration at half of the fitted maximal effect; nearly all actives have a fitted effect of over 55% in size
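No-CPT arm: Tdp1-/-;hTDP1 DT40 cells (400/well) plus compounds, incubated ≥48 hr at 37 °C. Readout CellTiter-Glo luminescence.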
CtBP-E1A inh – blocks the CtBP interaction with E1A; AlphaScreen GST-E1A/His-CtBP binding, 1536-well; stronger effect = lower value; activity change, % (no concentration beside the values); 0.49% of 340,000 active; in the data active means activity change below about -65%; inconclusive means mostly about -30% to -63%
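AlphaScreen with 125 nM GST-E1A and 125 nM His-CtBP (5X stocks) in Tris pH 8.0, 300 mM NaCl, BSA, Tween 20, TCEP. Compounds preincubated 2 h at 37 deg C, then glutathione donor/nickel acceptor beads added for 1 h at 37 deg C in dark.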
Six1-Eya2 blk – inhibitors of human Six1/Eya2 interaction. 0.56% of 360,000 active. Q15475+O00167. activity change, % (test concentration not listed). AlphaScreen GST-Six1/His-Eya2 binding, biochemical; stronger effect = lower value; in the data active means activity change below about -65%; inconclusive means mostly about -30% to -63%
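Homogeneous AlphaScreen proximity assay pairing GST-Six1 with His-tagged Eya2 (added as 5X mix: 250 nM and 500 nM) in 50 mM Tris pH 8.0, 300 mM NaCl, 1 mM TCEP. Glutathione donor and nickel acceptor beads; 1 h, 37 °C, dark.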
* marks the source's active call; other numbers are inactive results; u = inconclusive; x = no result given; [ ] = dose if it differs, or a comment. Unless noted, the call rests on the fitted dose curve; in most records, active means well fitted curve in the direction sought with a large enough effect; inconclusive means small, poorly fitted or top-dose-only effect, or another doubt; inactive means no such curve, though single readings can be large; an effect the other way counts as inactive or inconclusive. On the % scale 0 is the no-effect control and ±100 the full control effect.

SMILES	IL1B secr inh	TDP1 cell CPT	TDP1 block	TDP1 cell noCPT	CtBP-E1A inh	Six1-Eya2 blk
Cc1ccc(CNC(=O)CSc2nc3ccccc3[nH]2)cc1	2	-11%	6%	-20%	x	-8
Cc1ccc(C(=O)CC(=O)c2cc(Cl)ccc2O)cc1	43	6.5µM*	5%	4.6µM*	-2	-10
COc1ccc(Cl)cc1NC(=O)CN(C)CC(=O)N(CC(C)C)c1c(N)n(CC(C)C)c(=O)[nH]c1=O	0	13%	0%	-1%	x	3
NS(=O)(=O)c1ccc(CNC(=O)/C=C/c2cccc(Cl)c2)cc1	0	2%	-4%	1%	9	8
Cc1ccc(CSCCNC(=O)CN(c2ccccc2)S(C)(=O)=O)cc1	18	3%	-7%	-8%	x	0
O=C1CSC(c2cccnc2)N1CCc1ccccn1 (configuration not stated)	14	1%	-1%	-1%	x	2
CCOC(=O)c1c(NC(=O)C2CC(Cl)=CCC2C(=O)O)sc2c1CCCCC2 (configuration not stated)	-12	-1%	22µM*	6%	5	-7
COc1cc2c(cc1OC)CN(C(=O)c1cc(C3CC3)nn1-c1ccccc1)CC2	-55*	18µM*	7%	u	-14	-13
O=C1c2cc(F)ccc2-n2c1nc1ccccc1c2=O	25	0.21µM*	x	0.37µM*	-8	-6
NC(=O)c1cccn1Cc1cccc(Cl)c1	20	21µM*	7%	u	2	-4
CCc1nnc(N2C(=O)c3ccc(Oc4ccc([N+](=O)[O-])cc4)cc3C2=O)s1	4	u	-1%	u	0	-9
Cc1c(NC(=O)C2CCN(S(=O)(=O)c3cccs3)CC2)c(=O)n(-c2ccccc2)n1C	0	3%	-3%	0%	x	-7
C(=C\c1ccnc2ccccc12)/c1ccc2ccccc2n1	x	7.1µM*	x	7.9µM*	x	x
CCOC(=O)CSc1n[nH]c(=O)n1CCc1ccccc1	-12	6%	x	0%	-3	2
Cc1ccc(Cl)cc1N1CCN(C(=O)c2nn(C)c3c2CS(=O)(=O)c2ccccc2-3)CC1	x	21µM*	5%	12µM*	x	x
Cc1ccc(Cl)cc1N1CCN(CCCNC(=O)c2nnc(Cc3cccc(Cl)c3)o2)CC1	x	21µM*	8%	10µM*	x	x
CCOC(=O)C1=C(C)NC(C)=C(C(=O)OCC)C1C(=O)OCC(=O)NCc1ccco1	29	-55%	1%	21µM*	0	6
COc1cc(NC(=O)CSc2nncn2C)cc(OC)c1OC	4	5%	3%	4%	9	3
COc1ccc(-c2noc(CSc3nc(N)c(-c4ccccc4)c(=O)[nH]3)n2)cc1	13	-16%	5%	u	2	-5
CSc1ccc(CN(C)Cc2nc3cc(C(F)(F)F)ccc3c(=O)[nH]2)cc1	10	u	5%	u	-10	-9
COc1ccccc1N1CCN(S(=O)(=O)c2cc(-c3cc(C)no3)ccc2C)CC1	x	21µM*	3%	18µM*	x	x
CC(N)c1csc(NC(=O)c2cc(C(C)(C)C)nn2Cc2ccccc2)n1 (configuration not stated)	-55*	18µM*	x	21µM*	-21	-19
O=C(NC1CCS(=O)(=O)C1)/C(=C/c1ccco1)NC(=O)c1ccccc1 (configuration not stated)	4	-5%	2%	2%	1	3
Cc1ccc(CS(=O)Cc2ccc(C(=O)NC3CCCCC3)o2)cc1 (configuration not stated)	-8	-16%	0%	-1%	-7	16
CCCCNC(=O)c1ccc2c(c1)N(Cc1ccc(F)cc1)C(=O)c1ccccc1S2=O (configuration not stated)	x	23µM*	3%	18µM*	x	x
SMILES	IL1B secr inh	TDP1 cell CPT	TDP1 block	TDP1 cell noCPT	CtBP-E1A inh	Six1-Eya2 blk
C=CCC(C#N)(c1ccc(OC)c(OC)c1)c1cnccn1 (configuration not stated)	15	-2%	0%	-10%	7	0
COC(=O)CN1C(=O)S/C(=C/c2ccc(N3CCCCC3)o2)C1=O	-19	u	6%	u	23	0
O=C1OC(CN2CCOCC2)CN1N=Cc1ccc([N+](=O)[O-])o1 (configuration not stated)	12	15µM*	x	u	-12	3
CCCn1c(-c2cccs2)nc2nc3ccccc3nc21	12	18µM*	0%	16µM*	0	3
CCOC(=O)c1c(C)sc(-c2c(-c3ccc4c(c3)OCCO4)[nH]c3c2c(=O)n(C)c(=O)n3C)c1O	x	18µM*	-1%	18µM*	x	x
COC(=O)c1ccc(NC(=O)CCc2c(C)nn(-c3ccc(N4CCCCC4)nn3)c2C)cc1	x	23µM*	7%	u	x	x
CCOc1ccc(Cl)cc1-c1cc(C(=O)NCc2cc(C(F)(F)F)cc(C(F)(F)F)c2)[nH]n1	0	23µM*	x	u	-5	3
Cc1cc(OC(C)C(=O)N(Cc2ccco2)Cc2ccccc2F)cc(C)c1Cl (configuration not stated)	x	21µM*	5%	13µM*	x	x
COc1ccc2c(c1OC)C(=O)N(c1cccc(C)c1)C2=O	-20	5%	0%	-4%	-3	6
Cc1ccc(CN2CCN(/N=C/c3cc(Br)cc(Br)c3O)CC2)cc1	-12	u	-3%	21µM*	u	-27
CCOC(=O)C1=C(COC(=O)/C=C/c2ccccc2)NC(=O)NC1C (configuration not stated)	-15	3%	x	-25%	-10	7
CCc1nnc(NC(=O)CSc2nc3cc(OC)ccc3cc2C)s1	-7	-28%	5%	8.2µM*	19	8
Cc1ccc(C)c2[nH]c(=O)c(CCNS(=O)(=O)c3ccccc3)cc12	-1	4%	1%	-20%	1	3
O=C(CN1CCN(Cc2ccccc2)CC1)N1CCCCCC1	24	9%	4%	-1%	2	8
CC(NC(=O)CN(c1cccc(C(F)(F)F)c1)S(=O)(=O)c1ccc(Cl)c([N+](=O)[O-])c1)c1ccccc1 (configuration not stated)	-91*	4.6µM*	5%	9.2µM*	15	-4
